# High-throughput results deposited in PubChem BioAssay by National Center for Advancing Translational Sciences (NCATS).
# DT40 TDP1 CPT = qHTS for Inhibitors of human tyrosyl-DNA phosphodiesterase 1 (TDP1): qHTS in cells in presence of CPT. Potency, µM (doses to about 46.2 µM), inactives show at the top dose activity change, negative = growth inhibition, actives largely listed as inhibitors. chicken DT40 Tdp1-/-;hTDP1 cells + 20 nM CPT, ATP luminescence, 48 h. 420,000 tested, 12% active; note: potency is the fitted concentration of half-maximal effect; nearly all actives have a fitted effect of over 55% in size
#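 Chicken DT40 Tdp1-/- cells complemented with human TDP1, 400 cells/well, exposed to compounds plus 20 nM camptothecin for at least 48 h at 37 C; viability read as ATP content by CellTiter-Glo luminescence.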
# DT40 TDP1 no CPT = qHTS for Inhibitors of human tyrosyl-DNA phosphodiesterase 1 (TDP1): qHTS in cells in absence of CPT | DT40 Tdp1-/- hTDP1 cells, no CPT, ATP luminescence, 48 h | Potency, µM (doses to about 46.2 µM), inactives show at the top dose activity change, negative = growth inhibition, most hits filed as inhibitors | 420,000 tested, 15% active; note: potency is the fitted concentration of half-maximal effect; nearly all actives have a fitted effect of over 55% in size
#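 Growth of hTDP1-complemented DT40 Tdp1-knockout cells is measured by ATP luminescence after at least 48 hr compound exposure at 37 °C, with DMSO substituting for the 20 nM CPT used in the parallel screen.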
# HT1080NT lethal = qHTS for induction of synthetic lethality in tumor cells producing 2HG: qHTS for the HT-1080-NT fibrosarcoma cell line | Potency, µM (doses to about 46.1 µM), without a hit: top-dose activity, negative = less viability, most hits filed as cytotoxic | 360,000 tested, 1.6% active | AID 686970, 2013 | HT-1080-NT fibrosarcoma viability, CellTiter-Glo ATP luminescence, 48 h;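 note: NT is the 2HG producing partner of a matched IDH1 knockdown line; potency is the fitted concentration of half-maximal effect; 0% = DMSO-treated cells and -100% = media-only wells without cells; nearly all actives have a fitted effect of over 55% in size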
#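 Read-out is CellTiter-Glo luminescence after 10 minutes at room temperature, following 48 hours' compound treatment of HT-1080-NT cells (750 cells/well, RPMI, 5% FBS, 37 degrees C).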
# IL-1B inflam inh = qHTS for Inhibitors of Inflammasome Signaling: IL-1-beta AlphaLISA Primary Screen; THP-1 LPS/ATP IL-1B secretion, AlphaLISA, 16 h; hits give low values; activity change, % at 57.5 µM; 360,000 tested, 4.7% active; in the data active = activity change below about -50%; inconclusive = mostly about -30% to -49%
#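 THP-1 cells pretreated 1 hr with compounds (up to 57.5 uM final), then stimulated with LPS (250 ng/mL final) plus ATP (1.25 mM final); secreted IL-1B measured by AlphaLISA after 16 hr, decreased signal indicating inhibition.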
# HT1080 IDH1KD tx = qHTS for induction of synthetic lethality in tumor cells producing 2HG: qHTS for the HT-1080-IDH1KD cell line | HT-1080 IDH1 knockdown viability, ATP luminescence, 48 h | Potency, µM (top dose mostly 46.1 µM), for the others: at the top dose activity, negative = toxicity, hits mostly cytotoxic | 360,000 tested, 2% active | AID 686971, 2013;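 note: potency is the fitted concentration of half-maximal effect; 0% = DMSO wells and -100% = cell-free medium wells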
#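 Knockdown cells (IDH1KD HT-1080) received compounds 2 h after plating at 750 cells/well and were kept 48 h at 37 °C in 5% FBS RPMI. A CellTiter-Glo luminescence read gave % activity for curve fitting.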
# * hit, by the source's call; u = inconclusive; x = no result given; [ ] = dose if it differs, or a comment. An excerpt weighted towards active compounds, which were near 19% of everything screened. Unless noted, calls come from the whole dose curve; as a rule, active = well fitted curve in the direction sought with a large enough effect; inconclusive = small, poorly fitted or top-dose-only effect, or another doubt; inactive = no such curve, though single readings can be large; an effect the other way counts as inactive or inconclusive. Unless noted, % is set by controls: 0 for no effect and ±100 for the full control effect.
SMILES,DT40 TDP1 CPT,DT40 TDP1 no CPT,HT1080NT lethal,IL-1B inflam inh,HT1080 IDH1KD tx
O=C(CCc1ccccc1)NNC(=O)c1cc(Cl)ccc1O,u,23µM*,-25%,74,u
CCc1ccc2nc(N(CCN(C)C)C(=O)c3ccc4ccccc4c3)sc2c1,u,-18%,-17%,-54*,-2%
COc1ccccc1N1CC(C)(C)C(=O)N(C(=O)c2ccc(C)cc2)C1=S,-22%,u,-5%,-16,-8%
CCCOc1ccc(-c2nc(OC)c3ccccc3n2)cc1,0%,-14%,-2%,21,1%
Cc1ccc(C)c(NC(=O)c2ccc3c(=O)n4c(nc3c2)CCC4)c1,-6%,u,8%,-1,3%
CCOC(=O)C(Cc1ccc(NC(=O)/C(=C\c2ccccc2)NC(=O)c2ccccc2)cc1)N1C(=O)c2ccccc2C1=O (configuration not stated),10µM*,8.2µM*,1%,24,5%
Cc1nc2ccccc2n1CC(O)COc1ccc(Br)cc1 (configuration not stated),u,18µM*,-21%,u,-14%
Cc1ccc(NC(=S)N(CCCN2CCCC2)Cc2cccn2Cc2ccc(Cl)cc2)cc1Cl,u,6.5µM*,u,-53*,-8%
Cc1ccccc1C(=O)N1CCN(c2ccc(NC(=O)CSc3ccc(Cl)cc3)cc2)CC1,16µM*,10µM*,-25%,-72*,u
Cc1cc(Br)ccc1NC(=O)CN(C)C(=O)C1CCN(C(=O)c2ccc(F)cc2)CC1,-29%,u,6%,-6,2%
Cc1cc(-c2nnc3sc(C4CCCCC4)nn23)n[nH]1,u,-20%,19%,-21,21%
Cc1ccc(C)c(Cn2c3ccccc3c3cnn(CC(=O)N4CCCCC4)c(=O)c32)c1,u,-3%,x,x,x
CCOC(=O)c1sc(=S)n(-c2ccc(OC)cc2)c1C,6%,-20%,3%,x,-5%
COc1ccc(S(=O)(=O)NCCc2csc(-c3ccc(F)cc3)n2)cc1,12µM*,15µM*,x,x,x
N#C/C(=N\Nc1ccccc1[N+](=O)[O-])C(=N)N1CCCCC1,5.8µM*,5.8µM*,-13%,1,2%
Cc1cc(Cl)ccc1NC(=O)c1ccc2c(c1)CCN2S(C)(=O)=O,-19%,u,-1%,-9,-1%
O=C(COc1ccc(Cl)cc1)NCc1ccc(F)cc1,u,u,-2%,-4,0%
CC(N=C(NC#N)Nc1ccncc1)C(C)(C)C (configuration not stated),u,u,x,-15,x
Cc1ccc(N(CC(=O)N2CCCC2)S(C)(=O)=O)c(C)c1,-15%,-15%,17%,16,23%
Cc1ccc(-c2nc3cccnc3o2)cc1NC(=O)COc1ccc(Cl)cc1C,u,u,-1%,-1,-2%
CCN(CC)c1ccc(/C=N/NC(=S)NCc2ccc(OC)cc2)cc1,-17%,u,-8%,u,-18%
CN1C[C@@H]2C(c3ccc(C(F)(F)F)cc3)C3(c4cccnc4)CC2(C3)[C@H]1c1ccccc1 (some centres not stated),u,18µM*,u,u,-5%
COc1ccc2c(c1OC)C(=O)N1N=C(c3ccc(-c4ccccc4)cc3)CC21 (configuration not stated),-16%,u,3%,-3,-2%
CC(C)Oc1ccc(C(=O)Nc2nc3ccccc3[nH]2)cc1,18µM*,9.2µM*,u,-4,u
COc1ccc(C2c3[nH]c4ccccc4c3CCN2Cc2ccoc2)c(F)c1 (configuration not stated),u,16µM*,u,0,-23%
SMILES,DT40 TDP1 CPT,DT40 TDP1 no CPT,HT1080NT lethal,IL-1B inflam inh,HT1080 IDH1KD tx
COC(=O)c1c(-c2cccs2)csc1NC(=O)c1ccc(Cl)cc1,16µM*,-62%,x,x,x
CNC(=O)OC1CC2CC1[C@H]1CCCCN1C2=O (some centres not stated),-4%,-3%,4%,20,7%
O=C(CNC(=O)C12CC3CC(CC(C3)C1)C2)N/N=C\c1ccccn1,-1%,-16%,-3%,14,4%
CC1=C(C(=O)Nc2ccc(Cl)cc2)C(c2ccccc2)n2ncc(C(=O)Nc3ccccc3)c2N1 (configuration not stated),21µM*,15µM*,x,x,x
COc1cc2cc(CN(Cc3cccs3)C(=S)Nc3ccccc3)c(=O)[nH]c2cc1OC,u,21µM*,0%,13,4%
COc1ccc2[nH]c(=O)c(CN(Cc3ccc(C)cc3)Cc3nnnn3CC3CCCO3)cc2c1 (configuration not stated),u,u,-5%,-11,-13%
O=C(CNc1ccc2ccccc2c1)N/N=C/c1ccc(C(=O)O)cc1,-2%,2%,1%,-2,-4%
CN1CCc2c(sc(NC(=O)Cc3ccccc3)c2C#N)C1,2%,-12%,-9%,-14,2%
CNC(=S)N(Cc1ccc(Cl)cc1)Cc1cccs1,u,16µM*,-5%,x,-17%
O=C(C[n+]1cc(-c2ccc(F)cc2)n2c1CCC2)N1c2ccccc2Sc2ccccc21,15µM*,13µM*,-12%,-50*,-12%
Cc1ccc(NC(=O)c2sc3nc(-c4cc5ccccc5oc4=O)[nH]c(=O)c3c2C)c(C)c1,-12%,-28%,x,x,x
CN(Cc1nccn1C)C(=O)C1CCC(=O)N(Cc2cccc(C(F)(F)F)c2)C1 (configuration not stated),-5%,5%,3%,19,5%
CCOc1ccc(/C=N/NC(=O)c2[nH]ncc2Br)c(O)c1,5.2µM*,5.2µM*,7.3µM*,135,5.2µM*
CN1Cc2c(N3CCOCC3)nc3sc(C(=O)c4ccccc4)c(N)c3c2CC1(C)C,16µM*,u,-14%,-10,-10%
CC(=O)Nc1cccc(OCC(=O)Nc2cccc(S(=O)(=O)N3CCCC3)c2)c1,21µM*,21µM*,-6%,11,-2%
COc1ccc(C(=O)NC(Nc2ccc(C)cc2)C(Cl)(Cl)Cl)cc1 (configuration not stated),21µM*,18µM*,-17%,-72*,u
